Laboratory results from PubChem BioAssay (Tox21).
Records with an inconclusive call do not appear. Values without a mark were called inactive. The source made the active and inactive calls. Calls follow the shape of the dose curve; as a rule, active = well fitted cell-killing curve with a large enough effect in the repeat runs; inconclusive = weak or mixed curves, or effect the other way; inactive = flat fitted curve, though single readings scatter.

experiment: qHTS assay to identify small molecule antagonists of the androgen receptor (AR) signaling pathway using the MDA cell line - cell viability counter screen (AID 743041; also: nearly all actives have a fitted effect of over 45% in size); settings: MDA-kb2 viability, CellTiter-Fluor, 16 h, cells co-treated with R1881 androgen agonist; series mostly up to 70.3 µM; viability change, negative = cytotoxic: at the top concentration
Procedure, shortened: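 In this qHTS counter assay, fluorescence intensity after CellTiter-Fluor addition indicated viability of MDA-kb2 AR-luc cells given compounds and R1881 for 16 h at 37C.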
% is scaled to controls: 0 for no effect and ±100 for the full control effect; potency is read from the fitted curve at half-maximal effect.

| Compound | viability change, negative = cytotoxic | Potency |
| --- | --- | --- |
| CC/C=C\C/C=C\C/C=C\CCCCCCCC(=O)OCC | -0.489% [at 95 µM] |  |
| c1ccc(CCCc2ccncc2)cc1 | 5.23% |  |
| CCN(CC)CCOC(=O)C(c1ccccc1)c1ccccc1 | 6.87% |  |
| Nc1c(Cl)cc(Cl)cc1[N+](=O)[O-] | -3.11% |  |
| CC(C)(O)c1coc(S(=O)(=O)NC(=O)Nc2c3c(cc4c2CCC4)CCC3)c1 | 9.79% |  |
| CC(=O)NCCO | -2.84% |  |
| O=C1c2ccccc2C(=O)c2c(O)ccc(O)c21 | 21% |  |
| CC(C)OC(=O)c1ccccc1C(=O)OC(C)C | -0.643% |  |
| COc1cc(S(=O)(=O)Nc2ccccc2)c(OC)cc1N | -1.56% |  |
| COC(=O)c1sccc1S(N)(=O)=O | 2.44% |  |
| CS(=O)(=O)c1ccc([C@@H](C[C@H]2CCC(=O)C2)C(=O)Nc2cnccn2)cc1Cl | 2.99% |  |
| CC(C)C(O)C(C)(C)CO (configuration not stated) | 0.409% [at 95 µM] |  |
| COC(=O)C1=C(C)NC(C)=C(C(=O)OC(C)(C)CN(C)CCC(c2ccccc2)c2ccccc2)C1c1cccc([N+](=O)[O-])c1 (configuration not stated) | -26.3% |  |
| CCN(Cc1cccc(S(=O)(=O)O)c1)c1ccc(C(=C2C=CC(=[N+](CC)Cc3cccc(S(=O)(=O)O)c3)C=C2)c2ccccc2S(=O)(=O)[O-])cc1 |  | 38.7 µM (active) |
| CC(C)(C)C(O)/C=C/c1ccc2c(c1)OCO2 (configuration not stated) | -0.122% |  |
| CCCCCCCC/C=C\CCCCCCCC(=O)OCCO | -3.02% [at 95 µM] |  |
| Nc1nc2ccc(OC(F)(F)F)cc2s1 | 0.655% |  |
| CCN(CC)C(=O)/C(C#N)=C/c1cc(O)c(O)c([N+](=O)[O-])c1 | -19.4% |  |
| COc1cc(OC)c2ccc(=O)oc2c1 | 11.8% |  |
| CC(=O)OCCC(C)CC(C)(C)C (configuration not stated) | 2.4% |  |
| C=C(C)c1ccccc1 | 1.43% |  |
| c1ccc(CNc2ncnc3c2ncn3C2CCCCO2)cc1 (configuration not stated) | 6.01% |  |
| Cc1c(C2(c3cc(Br)c(O)c(Br)c3C)OS(=O)(=O)c3ccccc32)cc(Br)c(O)c1Br |  | 23.6 µM (active) |
| CC(=O)Oc1cccc(O)c1 | 7.35% |  |
| CC(C)COC(=O)c1ccc(O)cc1 | -15.6% |  |
| CO[C@@H]1[C@@H](OC)[C@H](C)[C@@](O)(CC(=O)O)O[C@H]1[C@H](C)[C@H]1O[C@@]2(CC[C@@](C)([C@H]3CC[C@@](C)([C@@H]4O[C@@H]([C@H]5O[C@](C)(O)[C@H](C)C[C@@H]5C)C[C@@H]4OC4C[C@H](OC)[C@@H](OC)[C@H](C)O4)O3)O2)C[C@H](O)[C@H]1C (some centres not stated) |  | 1.06 µM (active) |
| Cc1cc(CCC(=O)OCCOCCOCCOC(=O)CCc2cc(C)c(O)c(C(C)(C)C)c2)cc(C(C)(C)C)c1O | -0.381% |  |
